GalR3 antagonist = GalR3 antagonists in HEK293 cells, primary screen, cell-based, fluorescence readout; Galanin receptor type 3 (Homo sapiens), O60755; HEK293 GalR3-CNG cAMP membrane potential fluorescence; galR3 body fused to GalR1 C-terminus; inhibition, % at 3 µM; actives 0.44% (n = 360,000);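 active means inhibition above the screen-wide average plus 3 SD, cut at about 13% in these data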;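 further: forskolin and galanin both at EC90 stimulate the cells; cAMP rise reported by CNG channel membrane potential dye signal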
Target sequence (O60755 1-299 limits assumed): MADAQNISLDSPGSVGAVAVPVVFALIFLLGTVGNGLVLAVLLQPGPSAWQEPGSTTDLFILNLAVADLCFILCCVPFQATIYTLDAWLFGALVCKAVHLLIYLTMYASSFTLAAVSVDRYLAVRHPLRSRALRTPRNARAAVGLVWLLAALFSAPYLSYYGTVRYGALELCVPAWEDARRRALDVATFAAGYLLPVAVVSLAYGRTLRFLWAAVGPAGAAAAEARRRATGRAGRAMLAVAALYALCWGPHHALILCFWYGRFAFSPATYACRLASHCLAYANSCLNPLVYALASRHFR
HIF activator = HIF pathway transcriptional activators, primary screen, cell-based, U2OS HRE-luciferase, luminescence | U2OS HRE-luciferase reporter; normalized: DMSO 0%, desferrioxamine 100% | activation, % at 7.5 µM (by protocol) | actives 0.32% (n = 300,000) | AID 1910, 2009;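 active means mean activation of at least 10% of the iron chelator positive control signal, with at least half of replicates also reaching 10%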
Hsp70 activator = Hsp70 transcriptional activators, primary screen, cell-based, HeLa, Hsp70 promoter luciferase, luminescence, 10 µM; HeLa Hsp70 promoter luciferase reporter; scaled: vehicle 0, proteasome-inhibitor control 100%; activation, % at 10 µM; actives 0.04% (n = 200,000); AID 1203, 2008;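 active means activation above the mean across all tested compounds plus 3 SD, cutoff set per campaign, cut at about 5.5% in these data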
SMARCA2 act = SMARCA2 (BRM) function activators, primary screen, cell-based, luminescence, high throughput. MG213 cells, MMTV-luciferase reporter, dexamethasone, overnight. activation, % at 9.1 µM. actives 1% (n = 370,000); in the data active means activation above about 7.8%
GAA850 FXN act = FXN promoter activators, primary screen, cell-based, luciferase luminescence, HEK293 lucGAA850. HEK293 lucGAA850 FXN promoter luciferase reporter, 24 h; percent of 10 µM SAHA response. activation, % at 6 µM. actives 0.56% (n = 360,000);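 active means activation above the average of all compounds screened plus 3 SD, cutoff fixed separately per campaign, cut at about 7.5% in these data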
SMARCA2 act conf = SMARCA2 (BRM) function activators, confirmation, cell-based, luminescence, triplicate; shares compounds with SMARCA2 act; actives 30% (n = 3,500); activation, % at 9.1 µM; MG213 cells, MMTV-luciferase with dexamethasone, overnight; MG213 cells expressing E1A, Rb sequestered; DMSO wells 0%, reference activator 100%;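 active means activation above its plate's cutoff, the mean activation of tested wells plus 3 SD, cut at about 7.9% in these data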
GAL4-VP16 Luc = GAL4-VP16 luciferase reporter activation, counter-screen for SMARCA2 (BRM) activator project, cell-based, pG5luc, luminescence, high throughput; shares compounds with SMARCA2 act; HEK293 GAL4-VP16 pG5luc reporter; scaled: DMSO wells 0%, SAHA wells 100%; activation, % at 9.1 µM; actives 41% (n = 3,500); AID 686939, 2013;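 active means activation above the solvent-only control well mean plus 3 SD, averaged across control plates, cut at about 5.2% in these data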
Hits are given with their value; - = inactive; . = no result shown; ! = not confirmed by another sample. Compounds with a hit are over-represented: about 2.2% of the library has one in this group of screens.

SMILES	GalR3 antagonist	HIF activator	Hsp70 activator	SMARCA2 act	GAA850 FXN act	SMARCA2 act conf	GAL4-VP16 Luc
Fc1ccc(-n2cc(-c3ccccc3)[n+]3c2SCC3)cc1	-	-	-	-	-	.	.
N#C/C(=C\c1ccccc1[N+](=O)[O-])C(=O)NC1CCCCC1	-	-	-	-	-	.	.
CCOc1ccc(-n2c(SCC(=O)Nc3ccc(S(=O)(=O)Nc4nccs4)cc3)nnc2-c2ccco2)cc1	.	.	.	-	.	.	.
C(=N\Nc1ccccc1)/c1nc2ccccc2s1	-	-	.	10.4	-	-	9.0
Cc1cccc(/C(N)=N/OC(=O)c2cccnc2)c1	-	-	-	-	-	.	.
CCCCN1CN2Cc3ccccc3C2CS1(=O)=O (stereo not given)	.	.	.	-	.	.	.
COc1ccc(-n2c(Cc3cccs3)nnc2SCC(=O)Nc2cccc3ccccc23)cc1	.	.	.	-	.	.	.
COc1ccc(C2/C(=C(/O)c3ccc(C)cc3)C(=O)C(=O)N2c2ccccn2)cc1 (stereo not given)	-	-	.	-	-	.	.
Cc1ccc(NC(=S)Nc2cc(C)on2)cc1	-	-	.	8.6	-	-	13.2
CCN(CC)CCOc1ccc2c(c1)C(=NO)c1cc(OCCN(CC)CC)ccc1-2	-	61.6	-	23.4	-	75.8	-
CC[C@H](C)C(=O)O[C@H]1C[C@@H](C)C=C2C=C[C@H](C)[C@H](CC[C@@H]3C[C@@H](O)CC(=O)O3)[C@H]21	-	-	-	8.2!	-	-	-
Cc1ccc(C(=O)Nc2ccc(F)cc2)o1	-	-	-	-	-	.	.
O=C(CNc1ccc(Br)cc1)c1ccc(Br)s1	-	-	.	9.3	-	10.1	-
O=C1Nc2ccccc2N(C(=O)c2ccc(-c3ccccc3)cc2)C1c1nc2ccccc2[nH]1 (stereo not given)	-	.	.	-	.	.	.
Cc1nc(NC(=O)/C=C/c2ccccc2)sc1C(=O)N(C)C	-	-	-	10.0	-	-	6.2
CC(/C=N/NC(=O)c1cccs1)=C\c1ccco1	-	-	-	9.2	-	9.3	11.6
O=C(Nc1nc2ccsc2c(=O)s1)c1ccc(Cl)cc1	-	-	.	13.8	-	10.4	9.1
COc1ccc2nc(N3C(=O)CNC3=S)sc2c1	-	-	.	8.6	-	14	10
CCC1([N+](=O)[O-])COC(C=Cc2ccccc2)OC1 (stereo not given)	-	.	.	9.7	-	-	-
O=C(Nc1ccccn1)c1ccc([N+](=O)[O-])o1	.	-	-	.	-	.	.
Cc1cccc(OCC(C)CN2CCC(C(O)(c3ccccc3)c3ccccc3)CC2)c1 (stereo not given)	.	.	.	-	.	.	.
O=C(N/N=C/C(Cl)=C\c1ccccc1)c1ccco1	-	-	.	12	-	-	8.3
COc1ccccc1N1CCN(C(=O)C2CCN(C(=O)c3ccccc3Cl)CC2)CC1	-	-	.	8.2	-	-	-
N#Cc1c(Nc2ccccc2Cl)s[nH]c1=O	-	-	.	8.8	-	-	-
CCn1c(/C=C/c2ccccc2)nc2ccccc21	-	-	-	9.2	-	10.7	10.7
SMILES	GalR3 antagonist	HIF activator	Hsp70 activator	SMARCA2 act	GAA850 FXN act	SMARCA2 act conf	GAL4-VP16 Luc
C=CCC(NCc1ccco1)c1ccc(OC)c(OC)c1 (stereo not given)	-	-	-	9.9	-	-	-
CCCc1ccc(-c2ccc(-c3noc(-c4ccncc4)n3)cc2)nc1	-	-	.	-	-	.	.
COC[C@@H]1CCCN1c1ccc2c(c1)O[C@@H]1CCN(C1)S2(=O)=O	.	.	.	-	.	.	.
O=C(NCCc1ccccc1)NC1CCCCC1	-	-	-	11.1	-	9.0	7.7
Clc1ccc(-c2ccn[nH]2)cc1	-	-	-	-	-	.	.
CCCCn1c(CN(Cc2ccccc2)Cc2ccccc2)nc2c1c(=O)n(C)c(=O)n2C	-	-	-	9.8	-	-	-
Cc1cccc(NC(=O)CSc2nnc(SCc3ccc(Cl)cc3)s2)c1	.	.	.	-	.	.	.
O=C(CCc1ccccc1)N[C@H]1[C@H](OCc2ccccc2)CCC[C@@]12C(=O)N(Cc1ccccc1)c1ccc(-c3ccccn3)cc12	.	.	.	-	.	.	.
COc1ccc2[nH]c(=O)c(C(c3nnnn3C3CCCCC3)N3CCN(C)CC3)cc2c1 (stereo not given)	-	-	-	-	-	.	.
COc1cc2c(cc1OC)/C(=C/C(=O)c1cccc([N+](=O)[O-])c1)NCC2	-	-	.	-	-	.	.
O=C(NCCc1ccccc1)c1cnc2sccn2c1=O	-	-	-	9.6	-	8.3	9.4
O=C(Nc1ccc2nc3n(c(=O)c2c1)CCCCC3)c1ccccn1	-	-	-	8.2	-	-	10.2
COCC(=O)N[C@H]1C[C@@H]2O[C@H](CO)CC[C@@H]2O[C@@H]1CCc1ccc(-c2ccccc2)cc1	.	.	.	-	.	.	.
COc1ccc(C(=O)NCC2(c3ccc(OC)c(OC)c3)CCCC2)cc1OC	-	.	.	8.9	-	-	-
COc1ccc(C(=O)NC(=S)Nc2ccc(CN3CCOCC3)cc2)cc1Cl	-	-	.	-	-	.	.
O=C(NN1CCOCC1)c1ccc(Cl)c([N+](=O)[O-])c1	-	-	.	10.3	-	-	-
COc1ccc2c(C)c(CCC(=O)NC3CC3)c(=O)oc2c1	-	-	.	-	-	.	.
CCc1ccc2[nH]c(=O)c(CN(Cc3nnnn3C3CCCC3)C3CCCCC3)cc2c1	-	-	-	8.3	-	-	5.8
COc1ccc(N2CCCN(CC(=O)Nc3ccc(Cl)cc3)CC2)cc1	.	.	.	-	.	.	.
O=C(Nc1nc(=O)c2ccccc2s1)c1ccc(Cl)cc1	-	-	-	-	-	.	.
O=C(NN=C1CCCCCCCCCCC1)c1ccccc1F	-	-	-	17	-	-	-
O=C(NC1=NCCS1)c1cccc(Br)c1	-	-	.	12	-	17	7.0
O=C(Cc1cccs1)NCc1cccc(Br)c1	-	-	.	9.2	-	-	7.8
COC(=O)c1ccc2nc(-c3cccc(Cl)c3)c(Cc3ccccc3C(F)(F)F)n2c1	-	.	.	-	.	.	.
Cc1cccc2sc(N3CCN(C(=O)C4COc5ccccc5O4)CC3)nc12 (stereo not given)	-	-	.	-	-	.	.
CCCCNC(=S)NNC(=O)c1csc(C)c1CC	-	-	-	8.3	-	-	-
CCOC(=O)c1cnc2c(N=Nc3ccccc3)c(N)nn2c1N	-	-	-	8.3	-	11	12

Source: PubChem (several laboratories)
